Drawing on PubChem BioAssay, this text covers composite z-score and z-score for five molecules.

Active and inactive are the calls of the source.

The nature of experiment [1]: small molecules captured by biotinylated probe aFSTL3 – biochemical, small-molecule microarray, fluorescence 635/667, stem cell growth factor project, primary screen (AID 1064).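 Also: measures binding of the biotinylated anti-FSTL3 antibody to printed compounds.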 As to conditions: higher = more signal.
The nature of experiment [2]: binders from COS7 lysate, DM2A8 probe, primary screen, torsin A project, cell lysate, small-molecule microarray, fluorescence 635/667 (AID 1065). As to conditions: higher = more signal, COS7 lysate expressing mutant human TOR1A.
Experiment [3] is described as follows: small molecules captured by biotinylated probe aFGF2 – biochemical, small-molecule microarray, fluorescence 635/667, stem cell growth factor project, primary screen (AID 1067).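 Also: measures binding of biotinylated aFGF2 protein to printed compounds on slides; z-score merges feature fluorescence and signal-to-noise across triplicate slides.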 As to conditions: higher = more signal.
Experiment [4] in a line: small molecules captured by biotinylated probe aFGF10 – biochemical, small-molecule microarray, fluorescence 635/667, stem cell growth factor project, primary screen (AID 1071).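 Also: score merges 667 nm spot intensity and signal to noise from triplicate slides.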 To be noted: higher = more signal.
The target in experiment [5] is Neurogenic locus notch homolog protein 2 (Homo sapiens) (UniProt Q04721). The experiment can be described thus: small molecules binding Notch2 protein – biochemical, small-molecule microarray, 635 nm fluorescence, stem cell growth factors, primary screen (AID 1073). To be noted: higher = more signal.
Experiment [6] has as its target Pro-neuregulin-1, membrane-bound isoform (Homo sapiens) (UniProt Q02297). Description: small molecules binding neuregulin-1 protein – biochemical, small-molecule microarray, fluorescence 635/667, psychiatric disease protein project, primary screen (AID 1075).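 Also: score combines 667 nm spot fluorescence with signal to noise.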 To be noted: NRG1 binding, 635 nm fluorescence, higher = more signal.
Experiment [7] deals with Neuregulin-1 EGF-like domain. Description: small molecules binding NRG1 EGF domain – biochemical, small-molecule microarray, 635 nm fluorescence, primary screen (AID 1081).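 Also: binding of the protein to compounds printed on small-molecule microarray slides.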 As to conditions: higher = more signal.
A short description of experiment [8]: FRG1 expression reporter modulators in myotubes – cell-based, C2C12 myotubes, firefly/Renilla luciferase, luminescence, FRG1 inhibition for FSHD, primary screen (AID 1084). As to conditions: FRG1 promoter luciferase, higher = more signal, called active from +8 up or from −8 down.
A short description of experiment [9]: small molecules captured by biotinylated probe aFST – biochemical, small-molecule microarray, fluorescence 635/667, stem cell growth factor project, primary screen (AID 1086).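 Also: score merges 667 nm fluorescence with signal-to-noise of each printed compound spot.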 As to conditions: higher = more signal.
A short description of experiment [10]: binders of probe aHhip on microarray, primary screen, stem cell growth factor project, biochemical, small-molecule microarray, fluorescence 635/667 (AID 1087).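 Also: score merges spot fluorescence at 667nm with spot signal to noise ratio.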 As to conditions: higher = more signal.
Experiment [11] has as its system PRMT1 (protein arginine N-methyltransferase 1). Description: small molecules binding arginine methyltransferase PRMT1 – biochemical, small-molecule microarray, 635 nm fluorescence, primary screen (AID 1088).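 Also: binding of Prmt1 protein to compounds spotted on small-molecule microarray slides.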 As to conditions: higher = more signal.
Experiment [12] is described as follows: growth effects on S. cerevisiae YJM789 – YJM789 clinical isolate, OD600, 24 h, basal, primary screen (AID 1089).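 Also: growth of clinical yeast isolate S. cerevisiae YJM 789 seeded 1000 cells per well; test concentration not given here.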 As to conditions: higher = more signal, called active from +8 up or from −8 down.
Experiment [13] is described as follows: S. pombe growth modifiers, basal conditions – strain 972, OD600, 24 h, no modulator, primary screen (AID 1090).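 Also: basal condition with compound alone and no growth modifier present; test concentration not given here.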 To be noted: S. pombe 972 growth, higher = more signal, called active from +8 up or from −8 down.
The nature of experiment [14]: budding yeast growth modifiers under rapamycin – strain BY4716, OD600, 96 h, primary screen (AID 1091). Also: test concentration not given here. As to conditions: S. cerevisiae BY4716 + rapamycin, higher = more signal, called active from +8 up or from −8 down.
For experiment [15], the target named is Torsin-1A-interacting protein 2 (Homo sapiens) (UniProt Q8NFQ8). Description: small molecules binding lysate-expressed LULL1 – cell lysate, human LULL1 lysate, 635/667 nm fluorescence, primary screen (AID 1092).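 Also: probe is lysate of COS7 cells overexpressing human LULL1; score merges per-feature 667 nm fluorescence with signal-to-noise.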 To be noted: small-molecule microarray, hLULL1 lysate binding, 635 nm fluorescence; higher = more signal.
Torsin-1A-interacting protein 2 (Homo sapiens), sequence (Q8NFQ8 whole entry, looked up): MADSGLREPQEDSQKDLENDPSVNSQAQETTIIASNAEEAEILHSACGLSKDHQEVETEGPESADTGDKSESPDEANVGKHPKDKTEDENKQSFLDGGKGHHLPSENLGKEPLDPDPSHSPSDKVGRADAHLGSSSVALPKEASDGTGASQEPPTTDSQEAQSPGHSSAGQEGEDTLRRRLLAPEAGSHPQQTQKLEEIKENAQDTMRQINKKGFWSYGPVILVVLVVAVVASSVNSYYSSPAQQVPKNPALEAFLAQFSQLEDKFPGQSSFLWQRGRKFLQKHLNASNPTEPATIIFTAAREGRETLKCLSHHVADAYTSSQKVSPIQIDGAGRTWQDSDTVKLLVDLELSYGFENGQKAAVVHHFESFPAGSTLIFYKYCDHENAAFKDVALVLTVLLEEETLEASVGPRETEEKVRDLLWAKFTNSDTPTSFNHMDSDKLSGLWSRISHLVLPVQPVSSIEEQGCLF
The nature of experiment [16]: optical density change of DRC41 E. coli – strain DRC41, OD650, 24 h, E. coli filamentation project, primary screen (AID 1093).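 Also: MC1000 strain lacking acrAB efflux and sulA so SOS filamentation is blocked; test concentration not given here.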 To be noted: E. coli DRC41 growth, higher = more signal, called active from +8 up or from −8 down.
The nature of experiment [17]: probe aLefty2 binding to arrayed compounds – biochemical, biotinylated probe, 635/667 nm fluorescence, primary screen (AID 1094).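 Also: score merges spot fluorescence near 667 nm with spot signal-to-noise ratio.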 To be noted: small-molecule microarray, higher = more signal.
Experiment [18] deals with Noggin (protein binding on small-molecule microarray). Description: small molecules binding Noggin protein – biochemical, 635/667 nm fluorescence, primary screen (AID 1095).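 Also: score merges 667 nm feature fluorescence with signal to noise over triplicate slides.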 To be noted: 635 nm fluorescence, higher = more signal.
Experiment [19] addresses Neurogenic locus notch homolog protein 3 (Homo sapiens) (UniProt Q9UM47). Description: small molecules binding NOTCH3 protein – biochemical, 635/667 nm fluorescence, primary screen (AID 1096). As to conditions: small-molecule microarray, 635 nm fluorescence, higher = more signal.
Experiment [20] can be described thus: probe aEGFR binding to arrayed compounds – biochemical, biotinylated probe, 635/667 nm fluorescence, primary screen (AID 1097).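 Also: probe is a biotinylated anti-EGFR antibody binding compounds printed on slides; score combines fluorescence near 667 nm and signal to noise of each spot.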 To be noted: small-molecule microarray, higher = more signal.

Neurogenic locus notch homolog protein 3 (Homo sapiens), sequence (Q9UM47 whole entry, looked up): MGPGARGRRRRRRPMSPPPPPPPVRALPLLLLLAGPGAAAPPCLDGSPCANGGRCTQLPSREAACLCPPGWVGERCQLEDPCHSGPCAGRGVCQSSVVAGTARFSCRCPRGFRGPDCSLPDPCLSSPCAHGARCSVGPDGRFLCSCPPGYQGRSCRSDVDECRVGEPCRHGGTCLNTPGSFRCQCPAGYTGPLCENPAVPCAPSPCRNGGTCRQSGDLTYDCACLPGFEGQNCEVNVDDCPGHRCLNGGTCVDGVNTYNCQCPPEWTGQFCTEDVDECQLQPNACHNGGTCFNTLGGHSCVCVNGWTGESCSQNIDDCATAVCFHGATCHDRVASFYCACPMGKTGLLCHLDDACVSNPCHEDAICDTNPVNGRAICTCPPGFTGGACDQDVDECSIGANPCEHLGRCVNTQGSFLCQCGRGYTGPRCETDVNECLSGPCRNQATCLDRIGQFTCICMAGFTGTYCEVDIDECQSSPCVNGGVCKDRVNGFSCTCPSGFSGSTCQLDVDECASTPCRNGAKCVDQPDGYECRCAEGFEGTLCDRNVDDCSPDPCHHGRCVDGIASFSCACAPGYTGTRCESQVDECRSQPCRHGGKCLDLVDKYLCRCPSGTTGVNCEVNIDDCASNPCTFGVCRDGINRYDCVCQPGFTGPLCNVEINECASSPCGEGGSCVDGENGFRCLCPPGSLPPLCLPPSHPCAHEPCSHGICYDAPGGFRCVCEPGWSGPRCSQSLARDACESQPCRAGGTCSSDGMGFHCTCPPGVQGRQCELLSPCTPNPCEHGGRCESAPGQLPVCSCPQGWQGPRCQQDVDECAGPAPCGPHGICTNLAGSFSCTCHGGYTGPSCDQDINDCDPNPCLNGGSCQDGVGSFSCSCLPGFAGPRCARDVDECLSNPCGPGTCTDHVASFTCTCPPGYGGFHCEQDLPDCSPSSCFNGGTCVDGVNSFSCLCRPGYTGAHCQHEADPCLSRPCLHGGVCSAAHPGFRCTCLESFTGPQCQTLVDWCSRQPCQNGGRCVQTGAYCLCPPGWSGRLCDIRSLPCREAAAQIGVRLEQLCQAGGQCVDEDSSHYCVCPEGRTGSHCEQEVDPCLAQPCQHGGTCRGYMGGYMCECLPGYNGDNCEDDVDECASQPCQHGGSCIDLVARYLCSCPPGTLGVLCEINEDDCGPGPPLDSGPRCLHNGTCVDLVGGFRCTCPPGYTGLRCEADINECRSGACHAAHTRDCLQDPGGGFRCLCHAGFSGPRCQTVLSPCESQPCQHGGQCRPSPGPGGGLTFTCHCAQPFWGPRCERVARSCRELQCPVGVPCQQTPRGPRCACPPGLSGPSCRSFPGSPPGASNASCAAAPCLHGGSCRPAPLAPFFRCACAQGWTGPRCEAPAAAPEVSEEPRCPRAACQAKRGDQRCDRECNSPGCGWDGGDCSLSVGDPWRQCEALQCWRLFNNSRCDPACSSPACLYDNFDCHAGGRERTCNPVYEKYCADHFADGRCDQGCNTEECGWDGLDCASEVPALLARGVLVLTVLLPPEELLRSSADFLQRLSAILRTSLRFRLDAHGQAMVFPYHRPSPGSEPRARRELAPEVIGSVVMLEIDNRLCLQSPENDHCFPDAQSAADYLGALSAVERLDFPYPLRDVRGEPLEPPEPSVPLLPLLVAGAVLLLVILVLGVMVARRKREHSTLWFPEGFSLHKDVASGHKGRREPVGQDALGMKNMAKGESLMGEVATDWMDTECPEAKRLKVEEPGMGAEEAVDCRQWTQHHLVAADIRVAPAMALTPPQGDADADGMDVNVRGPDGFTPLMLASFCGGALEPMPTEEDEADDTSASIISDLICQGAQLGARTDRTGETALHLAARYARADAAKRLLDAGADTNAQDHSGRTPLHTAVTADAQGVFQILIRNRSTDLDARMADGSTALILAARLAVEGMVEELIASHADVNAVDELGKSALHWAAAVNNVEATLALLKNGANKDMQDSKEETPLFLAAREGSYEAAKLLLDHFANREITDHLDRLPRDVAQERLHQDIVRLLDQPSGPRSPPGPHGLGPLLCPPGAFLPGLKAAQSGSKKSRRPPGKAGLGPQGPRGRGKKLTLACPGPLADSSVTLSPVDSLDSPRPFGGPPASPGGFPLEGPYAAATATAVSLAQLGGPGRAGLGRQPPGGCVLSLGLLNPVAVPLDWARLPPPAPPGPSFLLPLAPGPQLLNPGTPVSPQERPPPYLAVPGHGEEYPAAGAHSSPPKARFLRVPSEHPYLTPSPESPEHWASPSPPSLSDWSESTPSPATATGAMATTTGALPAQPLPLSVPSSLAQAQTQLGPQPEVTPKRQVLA
Pro-neuregulin-1, membrane-bound isoform (Homo sapiens), sequence (Q02297 whole entry, looked up, the tested form may be a part, canonical isoform): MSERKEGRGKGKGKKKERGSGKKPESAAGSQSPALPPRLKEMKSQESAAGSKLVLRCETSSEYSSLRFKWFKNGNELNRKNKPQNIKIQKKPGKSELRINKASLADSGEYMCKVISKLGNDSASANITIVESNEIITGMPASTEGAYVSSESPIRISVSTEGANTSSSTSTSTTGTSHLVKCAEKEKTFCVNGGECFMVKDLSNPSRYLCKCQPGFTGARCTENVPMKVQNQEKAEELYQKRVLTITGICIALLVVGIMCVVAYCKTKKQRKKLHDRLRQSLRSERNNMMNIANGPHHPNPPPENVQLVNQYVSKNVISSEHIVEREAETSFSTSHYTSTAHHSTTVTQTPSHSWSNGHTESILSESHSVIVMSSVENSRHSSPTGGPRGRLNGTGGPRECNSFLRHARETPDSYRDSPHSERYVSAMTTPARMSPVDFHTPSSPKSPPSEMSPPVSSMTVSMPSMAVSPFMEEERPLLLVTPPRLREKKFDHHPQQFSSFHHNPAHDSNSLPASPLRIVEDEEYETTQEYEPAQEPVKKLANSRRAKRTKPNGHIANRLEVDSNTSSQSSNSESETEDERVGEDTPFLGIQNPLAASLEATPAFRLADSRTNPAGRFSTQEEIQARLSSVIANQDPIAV

Regarding `COCCOC(=O)N1C(=O)[C@@]2(c3cc(C#CCCO)ccc31)[C@H](c1ccccc1OCCO)N1[C@H](c3ccccc3)[C@H](c3ccccc3)OC(=O)[C@H]1[C@@H]2C(N)=O`, the composite z-score is -0.455 in experiment [1]; -0.0702 in [2]; -0.0723 in experiment [3]; 0.758 in experiment [4]; 1.3 in [5]; 1.55 in experiment [6]. Besides, the composite z-score in experiment [7] was 1.22; in experiment [9], 0.806; in experiment [10], -0.0645; in [11], 1.55; in [15], 3.08; in experiment [17], -0.123. The composite z-score stood at 1.6 in experiment [18], 1.11 in experiment [19] and 0.0111 in [20]. Besides, the z-score in experiment [8] was -1.9 (inactive); in [12], 1.48 (inactive); in experiment [13], 0.142 (inactive); in experiment [14], 2.99 (inactive); in experiment [16], 2.16 (inactive).
`C=CCC(OC(C)=O)[C@@H]1[C@@H](N(Cc2cc3ccccc3o2)C(=O)c2cccc3ccccc23)c2cc(OCCCO)ccc2N1C(=O)c1ccc2ccccc2n1` (stereo not given in full): the composite z-score in [1] was 1.68; in [2] it was 0.27; in experiment [3], -0.116; in experiment [4], 0.0823; in experiment [5], 0.16; in [6] it was -0.0193. Further, the composite z-score in [7] was -0.112; in experiment [9] it was -0.061; in experiment [10], -0.125; in [11], 0.109; in experiment [15], 0.588; in experiment [17], -0.0285. For the same molecule, the composite z-score is 0.728 in [18], -0.127 in experiment [19] and -0.182 in [20]. Also, the z-score was -1.53 (inactive) in [8]; 0.472 (inactive) in experiment [12]; -0.8 (inactive) in experiment [13]; 0.12 (inactive) in [14]; 1.06 (inactive) in experiment [16].
As to `O=C1O[C@H](c2ccccc2)[C@H](c2ccccc2)N2[C@H]1[C@@H](C(=O)O)[C@]1(C(=O)Nc3ccc(C#CCCO)cc31)[C@H]2c1ccc(OCCO)cc1`, the composite z-score in [1] was 0.282; in experiment [2], 1.12; in [3], -0.12; in [4], 0.826; in experiment [5] it was 0.89; in [6], 1.86. The composite z-score in experiment [7] was determined as 1.28; in [9], 0.101; in experiment [10], 0.189; in [11] it was 0.862; in experiment [15], 1.98; in experiment [17], 0.547. The composite z-score in experiment [18] is 0.452; in experiment [19], 0.105; in experiment [20], -0.0304. Further, the z-score is -0.708 (inactive) in experiment [8]; 0.19 (inactive) in experiment [12]; -0.428 (inactive) in experiment [13]; -0.502 (inactive) in [14]; 1.71 (inactive) in experiment [16].
With `COCCOC(=O)N1C(=O)[C@@]2(c3cc(C#CCC(C(=O)OC)C(=O)OC)ccc31)[C@H](C(=O)Nc1nc3ccccc3s1)[C@H]1C(=O)O[C@H](c3ccccc3)[C@H](c3ccccc3)N1[C@@H]2c1ccc(OCCO)cc1`, the composite z-score in [1] was found to be 0.357; in experiment [2], 0.773; in experiment [3] it was 0.224; in experiment [4], 0.81; in experiment [5], 1.22; in experiment [6] it was 0.166. In addition, the composite z-score in experiment [7] was 1.23; in [9], 0.853; in experiment [10] it was -0.0699; in [11] it was 1.54; in experiment [15], 1.43; in experiment [17], 0.483. The results for the composite z-score in experiment [18], in experiment [19] and in experiment [20] were 1.89, 1.05 and 0.232, respectively. The z-score in experiment [8] was 4.17 (inactive); in [12] it was 1.74 (inactive); in experiment [13], 0.657 (inactive); in [14], 2.14 (inactive); in experiment [16], 1.43 (inactive).
On to `CC(=O)c1ccc(C(O)C2C=CC3C(=O)N(c4ccccc4)C(=O)C3N2Nc2ccc(C(C)C)cc2)cc1` (stereo not given), for which the composite z-score is 0.305 in experiment [1]; -0.152 in experiment [2]; -0.0226 in [3]; 0.897 in experiment [4]; 1.37 in experiment [5]; 1.55 in experiment [6]. Also, the composite z-score in experiment [7] is 1.09; in [9], 1.51; in experiment [10], -0.106; in [11] it was 1.08; in experiment [15], 2.24; in experiment [17] it was 0.136. For the same molecule, the composite z-score was 0.101 in experiment [18], 1.07 in experiment [19] and 0.187 in experiment [20]. In addition, the z-score in experiment [8] was 0.59 (inactive); in experiment [12] it was 1.24 (inactive); in experiment [13], 1.55 (inactive); in experiment [14], -0.0304 (inactive); in experiment [16], -0.541 (inactive).
